Source: PubChem BioAssay
A selection: hits, their analogues and other compounds. The true share with any hit is near 2.4%.
D2 ag-1: human D2 receptor agonism in beta-arrestin assay; AID 624465; P14416; DiscoveRx PathHunter D2 beta-arrestin, luminescence, 90 min; 100% = 57 uM dopamine signal; activation, % (test concentration not listed); 0.084% of 360,000 active; in the data active = activation above about 40%; inconclusive = between about 15% and that limit
Target sequence (P14416 whole entry, looked up): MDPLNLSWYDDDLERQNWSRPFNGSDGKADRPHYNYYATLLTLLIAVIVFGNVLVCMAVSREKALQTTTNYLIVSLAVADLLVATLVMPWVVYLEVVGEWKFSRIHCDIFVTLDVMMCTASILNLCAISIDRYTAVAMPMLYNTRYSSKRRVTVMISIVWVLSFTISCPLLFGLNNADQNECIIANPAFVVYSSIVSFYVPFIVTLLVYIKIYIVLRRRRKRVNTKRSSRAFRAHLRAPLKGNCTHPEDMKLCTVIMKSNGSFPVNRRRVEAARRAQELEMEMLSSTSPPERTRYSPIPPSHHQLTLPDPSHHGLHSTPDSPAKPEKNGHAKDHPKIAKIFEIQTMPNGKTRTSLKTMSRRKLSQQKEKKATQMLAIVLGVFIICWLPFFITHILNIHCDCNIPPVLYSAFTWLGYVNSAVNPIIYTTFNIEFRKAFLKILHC
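Agonist mode: compounds alone added to overnight-plated D2 PathHunter cells for 90 min at 37 C, with 57 uM final dopamine (EC100) defining full response. Beta-arrestin recruitment detected by chemiluminescent reagent, read after 1 h at ambient temperature.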
D2 PAM-1: D2 dopamine receptor (human) potentiation | 0.34% of 340,000 active | potentiation, % at 10 µM | HEK293 T-REx D2, calcium flux, EC20 dopamine potentiation;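 active = potentiation over 3 SD above the plate norm, cut at about 30% in these data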
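Potentiation of an EC20 dopamine calcium response measured kinetically over 180 s, after a preceding 180 s compound-only read flagging agonists. Cells: inducible Hek293 Trex D2 line, 4000/well, cultured overnight at 30 C before dye loading.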
D2 antag: D2 dopamine receptor (human) antagonism; P14416; HEK293 TREx D2 cells, calcium flux, dopamine EC80; inhibition, % at 10 µM; 2% of 340,000 active; in the data active = inhibition above about 30%; inactive = below that, where a call was filed
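Antagonism is scored as inhibition of an EC80 dopamine-evoked calcium signal in a force-coupled, tetracycline-inducible HEK293 T-REx D2 line, with compound present 180 s before agonist.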
D2 ag-2: D2 dopamine receptor (human) agonism; P14416; HEK293 T-REx D2 cells, calcium flux agonist mode; activation, % at 2 µM; 0.53% of 340,000 active;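 active = activation over 3 SD above normal in the single-dose calcium agonist read, cut at about 30% in these data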
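Tetracycline-induced HEK293 Trex cells with D2 receptor force-coupled to calcium signaling, plated overnight at 30 C and loaded with no-wash calcium dye. Calcium flux read kinetically for 180 s after compound addition; responses flag agonists.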
D2 PAM-2: human D2 receptor positive allosteric modulation; DiscoveRx D2 beta-arrestin cells, luminescence, 90 min; 100% = 57 uM dopamine signal; potentiation, % (no concentration beside the values); 0.23% of 360,000 active; in the data active = potentiation above about 50%; inconclusive = mostly about 30% to 49%
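PathHunter D2 cells, attached overnight at 37 deg C, received compound in DMSO plus dopamine at EC20 (50 nM final) for 90 min at 37 deg C. Beta-arrestin recruitment was read as luminescence after 1 h with detection reagent at ambient temperature.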
Large screens that a line does not name were inactive.

CCC(C)NC(=O)C(CCSC)NC(=O)c1ccccc1 (configuration not stated)	none
COc1ccc(-n2nc([N+](=O)[O-])c(=NCCc3ccc(C)cc3)n2O)cc1	D2 ag-1 inconclusive, D2 PAM-2 71
COc1cc(NC(=O)NCC2CCN(Cc3ccccc3Cl)CC2)cc(OC)c1OC	none
O=C(CN1C(=O)COc2ccccc21)NCCCN1CCc2ccccc2C1	D2 antag 57.7
Cc1cc(C)cc(N=c2c([N+](=O)[O-])nn(-c3ccc(Cl)cc3)n2O)c1	D2 PAM-2 inconclusive
Cc1oc(-c2cccs2)nc1CN1CC[C@@](O)(c2ccccc2)[C@H]2CCCC[C@@H]21	none
O=C(Nc1ccccc1N1CCCCC1)c1ccc(-c2cccc(Cl)c2)o1	none
COc1ccc(C2NC(=O)NC(C)=C2C(=O)OCc2ccccc2)cc1 (configuration not stated)	none
COc1cc2ccccc2cc1C(=O)NCC(c1cccs1)N(C)C (configuration not stated)	D2 antag 55.5
Cc1cc(C)c2cc(C(=O)Nc3ccc(C)c(F)c3)[nH]c2c1	D2 antag 39.0
CC(C)(C)CC(=O)Nc1nnc(CCc2ccccc2)s1	none
COc1cccc(OC)c1OCCCN1CCC(Cc2ccccc2)CC1	D2 antag 88.8
Cc1ccc(Cl)cc1N1CCN(CC(O)COCc2ccco2)CC1 (configuration not stated)	D2 antag 97
Cc1ccc(C(=O)O/N=C(\N)c2ccccn2)c(Cl)c1	D2 ag-1 inconclusive, D2 PAM-2 91
CCOc1ccc(NS(=O)(=O)c2cc(NC(=O)CCS(=O)(=O)c3ccc(C)cc3)ccc2OC)cc1	D2 antag 32.9
O=C(CCCN1Cc2ccccc2C1)c1ccc(F)cc1	D2 antag 79
CCCOc1ccc(NC(=O)c2c(-c3ccccc3)noc2C)cc1	none
CCC(C)NC(=O)c1ccc(Cn2c(=O)c3cccn3c3cccnc32)cc1 (configuration not stated)	none (no result: D2 ag-1, D2 antag, D2 PAM-2)
CCc1nc2c(OCC(=O)c3ccc(Cl)cc3Cl)cccn2c1N(C)C(=O)COc1ccccc1	none (no result: D2 PAM-1, D2 antag, D2 ag-2)
Cc1ccccc1C(=O)NC(CC(C)C)C(=O)NN1C(=O)c2ccccc2C1=O (configuration not stated)	D2 antag 30
Cc1ccc(-c2cc(C(=O)Nc3cc([N+](=O)[O-])ccc3C)no2)cc1F	none (no result: D2 ag-1, D2 antag, D2 PAM-2)
CCOC(=O)CSc1nnc(Cc2ccccc2)n1-c1cccc(Cl)c1	D2 PAM-1 31.9
Cc1ccc(N2CCN(C(=O)C3CCN(S(=O)(=O)c4ccc5c(c4)oc(=O)n5C)CC3)CC2C)cc1 (configuration not stated)	none (no result: D2 ag-1, D2 antag, D2 PAM-2)
N=c1c(S(=O)(=O)c2ccccc2)cc2c(=O)n3ccccc3nc2n1Cc1cccnc1	D2 antag 44
COc1ccccc1/C=C1\SC(=S)N(CCC(=O)Nc2nnc(C)s2)C1=O	D2 antag 31
COCCCNC(=O)CN1C(=O)COc2ccc(S(=O)(=O)N3CCOCC3)cc21	none
Cc1ccc(C(=O)Oc2oc(-c3ccccc3)nc2C=Nc2ccc(N(C)C)cc2)cc1	D2 PAM-1 38.8
CCCSc1ncc(Cl)c(C(=O)N2CCN(c3cccc(Cl)c3)CC2)n1	none (no result: D2 ag-1, D2 antag, D2 PAM-2)
CCOc1cccc(CN2CCCC(C(=O)c3cc(Cl)ccc3OC)C2)c1O (configuration not stated)	D2 antag 66
O=C(NCCc1ccccc1)c1ccc(-c2ccccc2Cl)o1	D2 antag 30
O=C(OCCc1cc2ccccc2c(=O)o1)c1ccc(F)cc1	none
O=c1[nH]c(/C=C/c2cccc3ccccc23)nc2ccccc12	none
COC(=O)C1=CN(CC2CCCO2)C=C(C(=O)OC)C1c1ccccc1C(F)(F)F (configuration not stated)	D2 antag 43
Cc1ccccc1C(=O)Nc1nc2nc(C)c(C)c(=O)n2[nH]1	none (no result: D2 ag-1, D2 antag, D2 PAM-2)
O=C1c2cccc3c(N4CCCCC4)ccc(c23)C(=O)N1c1ccccc1O	D2 ag-2 36
Cc1ccc(-n2nc3c(=O)n(CC(=O)NCC(C)c4ccccc4)nc(C)c3c2C)cc1 (configuration not stated)	none (no result: D2 ag-1, D2 antag, D2 ag-2, D2 PAM-2)
Cc1ccc2c(c1)C(C)CC(C)(C)N2C(=O)CN1CCN(C)CC1 (configuration not stated)	D2 antag 36
OCC1(CCc2ccccc2)CCN(Cc2cnc(N3CCCC3)s2)CC1	none (no result: D2 PAM-1, D2 antag, D2 ag-2)
Cc1ccc(N2CCN(CC(O)COc3cccc4ccccc34)CC2)cc1 (configuration not stated)	none
CN1CCN(C2=Cc3ccccc3Sc3cc(F)ccc32)CC1	D2 antag 80
CCCOc1ccc(C(=O)NC(=S)NNC(=O)c2c(-c3ccccc3)noc2C)cc1	D2 ag-2 70.0
O=C(CN1C(=O)c2cccnc2Oc2ccc(Cl)cc21)Nc1cccc(C(F)(F)F)c1	none (no result: D2 ag-1, D2 antag, D2 PAM-2)
O=C(c1ccc(=O)[nH]c1)N1CCN(S(=O)(=O)c2ccc(Cl)cc2)CC1	none
COc1ccccc1-c1c(C)nn2c(N3CCN(c4ccc(F)cc4)CC3)cc(C)nc12	none (no result: D2 ag-1, D2 PAM-1, D2 antag, D2 PAM-2)
COc1cc(C(=O)Nc2ccc(S(=O)(=O)NC(C)C)cc2)cc(OC)c1OC	D2 antag 31
COc1cc(/C=C/C(=O)CC(=O)/C=C/c2ccc(O)c(OC)c2)ccc1O	D2 ag-2 53
CCOc1ccccc1C(=O)NC(C(=O)Nc1cccc(S(N)(=O)=O)c1)C(C)C (configuration not stated)	D2 antag 33.2
CCCc1cc(=O)[nH]c(Nc2cc(Cl)cc(Cl)c2)n1	none (no result: D2 ag-1, D2 antag, D2 PAM-2)
Cc1cccc(NC(=O)C2CCC(CNS(=O)(=O)c3ccc(Br)s3)CC2)c1 (configuration not stated)	none (no result: D2 ag-1, D2 antag, D2 PAM-2)
CSc1ccc(C2Nc3cccc4cccc(c34)N2)cc1	D2 ag-1 54, D2 PAM-2 58
COc1ccc2sc(N(Cc3cccnc3)C(=O)c3ccc4c(c3)OCCO4)nc2c1	none (no result: D2 ag-1, D2 antag, D2 PAM-2)
CCCC(c1nnnn1CS(=O)(=O)c1ccc(C)cc1)N1CCN(c2ccc(F)cc2)CC1 (configuration not stated)	D2 antag 59.3 (no result: D2 PAM-1)
Cn1cccc1-c1cc(C(=O)N/N=C/c2cc(Br)ccc2O)[nH]n1	none (no result: D2 PAM-1, D2 antag, D2 ag-2)
Cc1ccc(N2CC(C(=O)Nc3cccnc3)CC2=O)cc1C (configuration not stated)	D2 antag 31.1
Cc1cc(=O)n2c(C(=O)Nc3ccc(C)c(Cl)c3)c(C(=O)Nc3ccccc3)sc2n1	none (no result: D2 ag-1, D2 antag, D2 PAM-2)
COc1ccc(CC(N)c2csc(NC(=O)c3cc(C(C)(C)C)oc3C)n2)cc1 (configuration not stated)	none (no result: D2 PAM-1, D2 antag, D2 ag-2)
O=C(Nc1ccc(Cl)c(Cl)c1)c1cc(S(=O)(=O)N2CCN(c3cccc(Cl)c3)CC2)ccc1F	none (no result: D2 ag-1, D2 antag, D2 PAM-2)
Cc1cccc(/C(N)=N/OC(=O)N2c3ccccc3Sc3ccccc32)c1	D2 ag-1 inconclusive, D2 PAM-2 51
COc1ccccc1C1CCN(Cc2ccc3ccccc3c2)CC1	D2 antag 85.1
CCOc1ccc(CCNC(=O)Cn2nc(CC)n3c(cc4c(OC)cccc43)c2=O)cc1OCC	none (no result: D2 ag-1, D2 antag, D2 PAM-2)
COc1cccc(C(=O)NCCc2csc3nc(-c4ccccc4F)nn23)c1OC	none (no result: D2 ag-1, D2 antag, D2 PAM-2)
CCCn1c(CCC(=O)Nc2cc(C(=O)OC)cc(C(=O)OC)c2)nc2cccnc21	none (no result: D2 ag-1, D2 antag, D2 PAM-2)
CC(C)Cc1nnc(NC(=O)CCC(=O)Nc2ccc(Cl)cc2)s1	none
CC1CCN(CCCCOc2ccccc2Br)CC1	D2 antag 91
COc1ccc(CCNC(=O)c2cn(C)c3ccc(S(=O)(=O)N4CCOCC4)cc3c2=O)cc1OC	D2 antag 40
